High-throughput results as filed in PubChem BioAssay.
Shown are actives, neighbours in structure and some others; about 4.7% of the full set was active somewhere.
TGFb SMAD3 inh: inhibitors of TGF-b signaling; HepG2 CAGA-GFP TGF-b/SMAD3 reporter, GFP fluorescence, 18 h; TGF-beta stimulated, 500 pg/mL final; Potency, µM (titrated, usually from 46.1 µM), inactives show at the top dose activity, negative = inhibition, usual class: inhibitors; 410,000 compounds, 1.2% hits; AID 588855; also: potency is read from the fitted curve at half-maximal effect; % is scaled to controls: 0 for no effect and ±100 for the full control effect; nearly all actives have a fitted effect of over 65% in size
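GFP signal (ex488/em500-530) from TGF-beta-stimulated HEPG2 CAGA-GFP cells, 500 pg/mL final, 18 h at 37 degrees C in DMEM plus 1% FBS, normalized to unstimulated and DMSO-stimulated controls.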
ATXN2 expr inh: ATXN2 expression inhibition; HEK-293 ATXN2-luciferase reporter, luminescence, 24 h; Potency, µM (top dose mostly 57 µM), without a hit: top-dose activity change, negative = inhibition, usual class: inhibitors; 360,000 compounds, 0.72% hits; also: potency is read from the fitted curve at half-maximal effect; % is scaled to controls: 0 for no effect and ±100 for the full control effect; nearly all actives have a fitted effect of over 55% in size
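qHTS (up to 57 uM final) was run with 24 h compound exposure of reporter cells at 37 °C. Each well was multiplexed: SteadyGlo luminescence measured ATXN2-luciferase expression after a fluorogenic Gly-Phe-AFC viability readout (25 uM final).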
D3 ag: agonists of human D3 dopamine receptor; D3R DiscoveRx beta-arrestin cells, luminescence, 90 min; 410,000 compounds, 0.58% hits; P35462; max activation, %; in the data active = max activation above about 30%; also: 0% is about no effect
Target sequence (P35462 whole entry, looked up): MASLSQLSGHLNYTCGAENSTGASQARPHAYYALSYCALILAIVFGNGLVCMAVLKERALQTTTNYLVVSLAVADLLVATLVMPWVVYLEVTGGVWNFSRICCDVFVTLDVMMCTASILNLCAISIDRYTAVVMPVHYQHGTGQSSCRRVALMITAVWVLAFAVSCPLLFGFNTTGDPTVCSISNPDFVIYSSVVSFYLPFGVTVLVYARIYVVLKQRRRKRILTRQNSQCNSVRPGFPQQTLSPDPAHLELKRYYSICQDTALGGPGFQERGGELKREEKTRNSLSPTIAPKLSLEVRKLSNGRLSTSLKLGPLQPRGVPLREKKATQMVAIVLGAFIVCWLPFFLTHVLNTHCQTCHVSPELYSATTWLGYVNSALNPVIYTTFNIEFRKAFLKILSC
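Agonist mode: compounds and dopamine controls were applied to plated cells for 90 min at 37 degrees C after an overnight attachment at 1500 cells/well. Luminescent read-out followed 30 - 60 minutes at room temperature with DiscoveRx detection reagent.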
S2 tox: cell viability loss in ATXN counter-screen; Potency, µM (top dose mostly 56.7 µM), usual class: cytotoxic; S2 cells (HEK-293 line with an ATXN2-luciferase reporter) viability, CellTiter-Fluor protease fluorescence, 24 h; 400,000 compounds, 0.49% hits; also: potency is read from the fitted curve at half-maximal effect; nearly all actives have a fitted effect of over 40% in size
DRD3 antagonist: antagonists of human D3 dopamine receptor; D3R cells, DiscoveRx beta-arrestin luminescence, antagonist mode; stronger effect = lower value; max response, negative = inhibition, %; 360,000 compounds, 2.5% hits; AID 652054; in the data active = max response below about -50%; inconclusive = no clear call, values can overlap the other calls; also: % is scaled to controls: 0 for no effect and ±100 for the full control effect
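Cells plated overnight at 1500 cells/well, then exposed to library compounds with dopamine controls for 90 minutes at 37 degrees C. DiscoveRx reagent added for 30–60 minutes at room temperature; luminescence read, quantitative HTS format.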
HepG2 tox: kills HepG2 cells in TGF-b inhibitor counter-screen | HepG2 CAGA-GFP viability, ATP luminescence, 18 h | Potency, µM (highest dose often 46.1 µM), for the others: at the highest dose activity change, negative = cytotoxicity, hits mostly cytotoxic | 410,000 compounds, 0.76% hits | AID 588856; also: potency is read from the fitted curve at half-maximal effect
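HepG2 CAGA-GFP cells (1000/well, DMEM with 1% FBS) received compound, then TGF-beta at 500 pg/mL final, and were incubated 18 hours at 37 degrees C. Viability was read by CellTiter-Glo luminescence. Media-only wells were set as complete cell-killing and DMSO as no toxicity.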
Active calls of the source: *; i = inactive; ? = inconclusive; nt = not tested or not shown. Unless noted, calls follow the shape of the dose curve; as a rule, active = well fitted curve in the direction sought with a large enough effect; inconclusive = small, poorly fitted or top-dose-only effect, or another doubt; inactive = no such curve, though single readings can be large; an effect the other way counts as inactive or inconclusive.

SMILES	TGFb SMAD3 inh	ATXN2 expr inh	D3 ag	S2 tox	DRD3 antagonist	HepG2 tox
CC1(Oc2cccc(C#N)c2)CCN(Cc2csc3ccccc23)C1 (configuration not stated)	-4.0%	-10.4%	-25.1	i	-80.9*	-9.1%
Cc1ccc(C)c(N2CCN(CCCc3ccccc3)CC2)c1	-20.9%	?	-19.9	i	-65.3*	-43.8%
CC(C)Cc1nn2cc(-c3cccc(Br)c3)nc2s1	?	24.1%	65.8*	i	nt	-16.2%
CC(=O)Nc1ccc(N2CCCC(C)C2)c([N+](=O)[O-])c1 (configuration not stated)	1.9%	35.4%	-11.8	i	-55.1*	-0.3%
COc1ccccc1CNC(=O)C(C)NS(=O)(=O)c1ccc(Br)cc1 (configuration not stated)	-0.5%	-3.5%	1.6	i	-67.6*	0.4%
CCOc1ccc(N2C(=O)C3CCCN3C2=O)cc1 (configuration not stated)	0.0%	5.8%	5.3	i	17.6	-7.3%
CCOc1ccc(CCNC(=O)C2CCCN(S(=O)(=O)N(C)c3ccc(F)cc3)C2)cc1 (configuration not stated)	?	nt	8.6	nt	nt	-36.6%
CC(C)N(C(=O)[C@H]1CC(CC(=O)NCCC2=CCCCC2)C(=O)N2CCc3c([nH]c4ccccc34)[C@]12C)C(C)C (some centres not stated)	?	?	-8.8	39.8µM*	-5.4	-7.8%
CCc1ccc(CSc2nc(-c3ccccc3OC)nc3c2Cc2c(CO)cnc(C)c2O3)cc1	7.9%	1.6%	-4.2	i	nt	9.6%
COc1ccc(/C=C/C(=O)c2cc(F)ccc2OC(=O)c2ccc(OC)c(OC)c2)cc1OC	-0.4%	nt	9.5	i	48.6	-29.7%
CCCCN(C)c1nc(-c2ccco2)c2c(c1C#N)CC(C)(C)OC2	?	22.4µM*	-8.9	i	-12.6	-47.9%
COc1ccc(C2C(=O)N(C3CCCCCC3)CC(=O)N2Cc2ccccc2)cc1 (configuration not stated)	-11.9%	nt	-13.5	nt	nt	-27.4%
CCCC[n+]1ccn(C2=C([O-])c3ccccc3C(=O)/C2=N\S(=O)(=O)c2ccc(Br)cc2)c1	6.31µM*	-11.2%	7.9	?	-18.0	-43.7%
Cc1ccc(Cl)cc1N1CCN(Cc2nnc(-c3ccc4c(c3)OCO4)o2)CC1	0.0%	-20.9%	-19.0	?	nt	-1.0%
COc1ccc(NC(=O)Nc2nc(C(N)Cc3ccc(C(F)(F)F)cc3)cs2)cc1 (configuration not stated)	11.2µM*	?	2.7	i	7.6	10µM*
O=C(Nc1ccc(C(=O)NCCCN2CCCCC2)cc1)C1=CSCCO1	-20.2%	nt	-5.1	i	12.0	-27.3%
O=[N+]([O-])c1ccccc1OCCCN1CCc2ccccc2C1	2.3%	7.0%	-21.4	i	-102.7*	-12.3%
COc1cc2c(NC3CCN(C(C)C)CC3)nc(C3CCCCC3)nc2cc1OCCCN1CCCC1	nt	21.7µM*	nt	nt	nt	nt
COCCN1CCN(C(=O)c2cnn(-c3nccc(-c4cc5ccccc5o4)n3)c2C2CC2)CC1	nt	nt	nt	i	nt	nt
COc1cc(O)ccc1CN1CCc2nnc(C(C)NC(=O)c3cc(F)ccc3F)n2CC1 (configuration not stated)	nt	nt	nt	i	nt	nt
CCCC(=O)N(C1CC(C)C(C#N)(C#N)C1(C#N)C#N)N(C)C (configuration not stated)	11.2µM*	?	-7.6	?	-61.9*	-95.7%
COc1ccc(NC(=O)c2ccc3oc(=O)c(S(=O)(=O)c4ccc(F)cc4)cc3c2)cc1OC	11.2µM*	-25.4%	-4.8	?	nt	-72.8%
Cc1ccnn1CC(=O)N1CCOc2c(cc(-c3ncc(C(F)(F)F)cc3Cl)cc2OCC2CCCO2)C1 (configuration not stated)	nt	nt	nt	i	nt	nt
O=[N+]([O-])c1cccnc1Nc1ccc(Cl)cc1	2.1%	nt	3.8	?	7.0	-20.4%
CC(C)C[C@H](NC(=O)c1[nH]cnc1C(=O)N[C@@H](C)C(=O)OC(C)(C)C)C(=O)OC(C)(C)C	?	-70.1%	-14.1	nt	-6.2	11.2µM*
SMILES	TGFb SMAD3 inh	ATXN2 expr inh	D3 ag	S2 tox	DRD3 antagonist	HepG2 tox
COc1ccc(NC(=O)Cn2c(=O)oc3cc(S(=O)(=O)N4CCCCCC4)ccc32)cc1OC	?	-11.6%	2.4	?	nt	-15.8%
COc1ccc(-c2nc3ccc(C)cn3c2Cc2ccccc2)cc1OC	?	?	1.2	28.2µM*	3.8	-42.9%
COc1ccc(/C=C/c2nccc3ccccc23)cc1OC	?	nt	nt	nt	nt	-25.4%
Cc1ccc(C(=O)c2cc([N+](=O)[O-])ccc2N2CCCCC2)cc1	?	-3.1%	-8.1	i	-65.4*	-13.9%
Cc1cccc(C)c1-n1c(C)cc(/C=N/NC(N)=S)c1C	-31.3%	-18.8%	-10.1	?	-83.9*	-1.8%
COC(=O)CC(NC1CCN(c2nc(C)c3cc4c(cc3n2)CCC4)CC1)C(=O)OC (configuration not stated)	nt	nt	nt	i	nt	nt
O=C(OCc1cn([C@@H]2CN(CC3CCCCC3)[C@@H](c3ccccc3)C[C@H]2O)nn1)c1ccccc1	3.0%	?	0.9	25.1µM*	17.2	-6.2%
CCOc1ccc(C(=O)NCCc2csc(-c3cccc(C)c3)n2)cc1	-22.2%	nt	7.0	nt	nt	-26.6%
O=C(CCN1CCCC1Cc1ccccc1)c1ccc2c(c1)OCCO2 (configuration not stated)	11.2µM*	?	6.9	nt	-14.9	-113.0%
Cc1ccc(CN2CCN(/N=C/c3cc(Br)ccc3O)CC2)cc1	-3.4%	-16.2%	-37.0	i	-87.1*	-6.4%
COCc1cc(=O)[nH]c(SCCS(=O)(=O)c2ccc(Cl)cc2Cl)n1	?	20µM*	-8.4	nt	-61.7*	-38.9%
COC(=O)c1ccc(CSc2nc3c(cnn3-c3ccc(F)cc3)c(=O)[nH]2)o1	-1.9%	-20.3%	31.8*	i	27.3	-32.0%
